Out of some 38,000 compounds screened, about 1,200 (3.2%) showed an effect of 50% or more. The median lay at about -58%. The sample holds strong results, similar compounds and a random draw of the others, so the mix is not that of the screen.
These compounds were tested on Plasmodium falciparum (assay: Calibr Malaria Delayed Death Assay SOP). Conditions: concentration 4.99e-06 (unit not given; other assays of the set use mol/L).
Type: functional, organism-based
Parameters: scale not given: in the data most compounds retested in dose-response had high values

Row | Structure (SMILES) | Percent Effect [%]
1 | COc1ccc(CN2CC(=O)N(c3ccc(C)cc3)CC2C)cc1O (stereo not drawn) | -98.66
2 | COCC(=O)N1CCCC1c1csc(Nc2cnccn2)n1 (stereo not drawn) | -55
3 | CC(C)N(CC1CCCN(CC(N)=O)C1)C(=O)OC(C)(C)C (stereo not drawn) | -15.39
4 | O=C(c1cc(Cl)ccc1OC1CCN(C2CCCC2)CC1)N1CCCO1 | 51.12
5 | CNc1cncc(C2CCCN2Cc2ccnc(N3CCCC3)n2)n1 (stereo not drawn) | -40.21
6 | O=C(NC1CC1)c1cc2c(s1)CCN2C(=O)C1CC1 | -64.25
7 | Cc1cc(NC(=O)Cc2ccc3c(c2)OCO3)n(C)n1 | -77.02
8 | O=C(Nc1cnccn1)[C@H]1CC[C@@H]2[C@@H](CCN2Cc2ccccn2)O1.O=C(O)C(F)(F)F | -97.13
9 | O=C1NC(C(=O)NCc2cccnc2Oc2ccc(F)c(F)c2)CO1 (stereo not drawn) | -127.9
10 | Clc1ccccc1C1(c2ccnc(C3CCCC3)n2)CCNCC1 | 82.68
11 | CCOc1ccc(CN2CCNC(C(=O)NC3CC3)C2)cc1CO (stereo not drawn) | -11.99
12 | CC[C@H]1CN2CC[C@H]1C[C@@H]2CNCc1ccc(N(C)C)cc1 | 62.75
13 | Cc1cc(C)nc(Nc2cccc(C3CCCN(CCO)C3)n2)n1 (stereo not drawn) | 10.75
14 | CNc1cc(-c2cccc(CN)c2)c2cc[nH]c2n1 | -44.1
15 | C=C(C)CN1CCN(CCC(=O)Nc2ccccc2C(N)=O)CC1 | 11.76
16 | CCN(CC)CC1CN(Cc2nccs2)Cc2nccn2C1.O=C(O)C(F)(F)F.O=C(O)C(F)(F)F (stereo not drawn) | 18.43
17 | N[C@@H]1CC[C@@H](Nc2nccc(CCC(F)(F)F)n2)C1 | -7.999
18 | CC(=O)N(C)Cc1ccccc1NC(=O)c1ccccc1C | -129.3
19 | Clc1ccc(C2(NCc3noc(C4CC4)n3)CCC2)cc1 | 11.94
20 | COc1cc(-c2n[nH]c(CCN)n2)cc(OC)c1OC | -46.27
21 | CCC(N)C(=O)N1CCC(OCc2ccc(Cl)c(Cl)c2)CC1.Cl (stereo not drawn) | 65.86
22 | COCCn1cnc2ccc(NC(=O)CCCn3cccn3)cc2c1=O | -21.82

Row | Structure (SMILES) | Percent Effect [%]
23 | Cc1noc(C)c1CCCNc1cnccn1 | -49.46
24 | Cc1nc(CN2CCO[C@H]3[C@@H](Oc4ccccn4)CC[C@@H]32)cs1.O=C(O)C(F)(F)F.O=C(O)C(F)(F)F | -51.07
25 | CN1CCCN(c2nccc(-c3cncnc3C3CCCCC3)n2)CC1 | 59.73
26 | COc1cccc(N2C(=O)CC3(CCCNC3)C2=O)c1.Cl (stereo not drawn) | -161.5
27 | CCOc1cccc(NC(=O)c2cc[nH]n2)n1 | -28.36
28 | Cc1nn(C)c2nc(NCCCN3CCCC(C(N)=O)C3)sc12 (stereo not drawn) | -133.1
29 | COCCN(CC1CCCN(C2Cc3ccccc3C2)C1)C(=O)CSC (stereo not drawn) | -1.59
30 | CN1CCCN(C(=O)NCCNc2cnccn2)CC1 | -4.347
31 | Cn1cc(CN2CCCC(CCc3ccc(F)cc3F)C2)cn1 (stereo not drawn) | 88.72
32 | COC(=O)NCC(=O)NCC(C)(C)c1cccc(Br)c1 | 84.11
33 | CNC(=O)[C@@]12CCC3(CCNCC3)[C@@H]1CN(S(C)(=O)=O)C2 | -13.04
34 | COc1ccccc1C1(CNCc2ccc([S+](C)[O-])cc2)CC1 (stereo not drawn) | 68.71
35 | Cc1nn(C)c(Oc2ccccc2)c1CNC1CCOc2ccccc21 (stereo not drawn) | -79.66
36 | Cn1nnc2c1C(COCC1CC1)CN(C(=O)Cc1cccs1)C2 (stereo not drawn) | -35.42
37 | Fc1cccc(N2CCCC3(CN(Cc4ccco4)CCO3)C2)c1.O=C(O)C(F)(F)F.O=C(O)C(F)(F)F (stereo not drawn) | 40.81
38 | c1ccc(OCCNCc2cccs2)nc1 | -81.56
39 | CCC(=O)N1CCC2(CCN(Cc3cccc(F)c3)CC2)CC1.O=C(O)C(F)(F)F | -165.1
40 | CC(O)CCN(C)C(=O)Nc1cccc(F)c1 (stereo not drawn) | -108.7
41 | O=c1ncn(-c2ccc(F)cc2)c2ncccc12 | -138.9
42 | O=S(=O)(CCCN1CCCC1Cn1cncn1)c1ccccc1 (stereo not drawn) | -135.1
43 | O=S(=O)(C1CC1)N1CC[C@H](OCC2CC2)[C@@H]1Cc1ccncc1 | -74.15
44 | Cc1cc(C)n(-c2cncc(NCCNS(C)(=O)=O)n2)n1 | -82.28

Row | Structure (SMILES) | Percent Effect [%]
45 | CC1CCCCN1CCNC(=O)c1ccn(-c2cccc(F)c2)n1 (stereo not drawn) | 62.87
46 | CN(Cc1cncnc1)[C@@H]1CN(Cc2ccco2)C[C@@H]2CCCO[C@@H]21.O=C(O)C(F)(F)F.O=C(O)C(F)(F)F | -10.65
47 | CN1CCC(CNC(=O)c2cccc(CN3CCCCCC3)c2)C1 (stereo not drawn) | -131.1
48 | CCCNC(=O)c1c(-n2cnnn2)sc2c1CCC2 | -55.33
49 | Cc1ccc(NC2CCN(C(=O)COc3cccc(F)c3)CC2)nn1 | -0.3434
50 | Cc1cccc(CN2CCC(c3nnsc3S(C)(=O)=O)CC2)c1 | -50.13
51 | Cc1cccc(CNCC2COC3(CCCCC3)O2)c1C (stereo not drawn) | -23.41
52 | COc1ncccc1CN1C[C@@H]2OCCN(CCN(C)C)[C@@H]2C1.O=C(O)C(F)(F)F.O=C(O)C(F)(F)F.O=C(O)C(F)(F)F | -6.564
53 | Cn1nc(CO)c2c1CCN(c1ncnc3c1CCNC3)C2 | -81.19
54 | O[C@@]1(CN2CCN(Cc3ccncc3)CC2)CCCN2CCCC[C@@H]21 | -71.07
55 | CCCc1nc(CN2CCCC2Cn2cncn2)no1 (stereo not drawn) | -44.73
56 | CN1CC[C@H](N(Cc2ccccc2)C2COC2)C[C@H](O)C1 | 43.99
57 | CC(C)(C)c1nc(CN(Cc2ccccc2Cl)C2CCCC2)no1 | -109.5
58 | COCC(=O)N1C[C@@H](OCc2cccnc2)[C@H]2OCCC[C@@H]21.O=C(O)C(F)(F)F | 7.671
59 | O=C(C1CCCCC1)N1CCC2(CCCN2CC2CC2)CC1.O=C(O)C(F)(F)F | -22.84
60 | O=C1CC(c2ccncc2)c2c(sc3c2CCCC3)N1 (stereo not drawn) | 55.71
61 | Cc1nc(CO[C@@H]2CC[C@H]3[C@H]2OCCN3Cc2cccnc2)cs1.O=C(O)C(F)(F)F.O=C(O)C(F)(F)F.O=C(O)C(F)(F)F | -25.46
62 | O=C(c1ccc2c(c1)OCO2)N1CCCSCC1CN1CCCC1 (stereo not drawn) | -7.883
63 | Cl.Cn1nc(C2CCCN(Cc3ccccc3)C2)c2nccnc21 (stereo not drawn) | -32.54
64 | COc1ccccc1CC1CCCN(CCN2CCOC2=O)C1 (stereo not drawn) | 47.59
65 | COCC(=O)NCC[C@H]1CC(C)(C)Oc2ccccc21 | -148.4
66 | Cn1ccnc1CN1CCCC2(CCN(CC3CCCO3)CC2)C1.O=C(O)C(F)(F)F.O=C(O)C(F)(F)F (stereo not drawn) | 15.47

Row | Structure (SMILES) | Percent Effect [%]
67 | Cc1cc(C)n(C2CCCN(C(=O)Cc3cccs3)C2)n1 (stereo not drawn) | -45.18
68 | CC(C)c1ccc(NS(=O)(=O)CC2=NC(=O)n3cccc3C2=O)cc1 | -194.3
69 | c1cc(-c2cnccn2)cc(-c2ccn(CCCN3CCCCC3)n2)c1 | 18.71
70 | O=C(NCCn1cccn1)c1ccn(-c2cccc(F)c2)n1 | -72.56
71 | CCN1C(=O)CCCC12CCCN(C(=O)c1ccncc1F)C2.O=C(O)C(F)(F)F (stereo not drawn) | -52.32
72 | Cn1ccnc1CN1CCCN(C(=O)c2ccc3cc[nH]c3c2)CC1 | -18.34
73 | Cc1nc2c(c(N3CCC(CN4CCCC4=O)CC3)n1)CCNCC2 | -95.59
74 | O=C(CCc1nc2ccccc2[nH]1)Nc1ccc2c(c1)OCC(=O)N2 | -185.4
75 | O=C(CC1CCCC1)NCCNCc1cccc2c1OCCO2 | 71.86
76 | CN(Cc1cc2cc(F)ccc2[nH]1)c1cc(C2CCCNC2)ncn1 (stereo not drawn) | 83.71
77 | O=C(C(CNCc1ccccc1O)c1ccccc1)N1CCOCC1 (stereo not drawn) | 14.02
78 | Cc1ccsc1C(O)CNC(=O)Cc1ccc(S(=O)(=O)C(C)C)cc1 (stereo not drawn) | 0.3509
79 | CCOCCN1CCN(CC(O)c2ccc(C)c(C)c2)CC1 (stereo not drawn) | -16.95
80 | Cc1c(CN2CCCCC2)c(O)n(CCCO)c(=O)c1C#N | -126.8
81 | COC1CCCN(C2CCN(c3cccc(-c4csc(C)n4)c3)CC2)C1 (stereo not drawn) | -26.41
82 | Cc1nn(CC(=O)NCC2(C(N)=O)CCOCC2)c(C)c1Cl | -63.22
83 | NC(=O)CCNC(=O)C1(N2CCCCC2)Cc2ccccc2C1 | -32.27
84 | CCn1ncnc1CN1CCC(CNC(=O)c2ccccc2C#N)C1 (stereo not drawn) | -133.7
85 | COc1ncccc1CNCc1c(C(C)C)nn(C)c1N(C)C | 6.61
86 | Fc1ccc(CN2CCOCC3(CCN(Cc4nccs4)C3)C2)cc1.O=C(O)C(F)(F)F.O=C(O)C(F)(F)F (stereo not drawn) | -2.709
87 | Cl.Cl.O[C@@H]1C[C@@](CNCc2cccc(Cl)c2)(COc2cccnc2)C[C@@H]1O | 34.26
88 | COc1ccc(NC(=O)c2ccc(-n3ncc(C#N)c3N)cc2)cn1 | 80.07

Row | Structure (SMILES) | Percent Effect [%]
89 | CCc1ccccc1CN1CCN(Cc2ncc[nH]2)[C@H]2CS(=O)(=O)C[C@H]21 | -62.66
90 | COc1ncccc1CNC(=O)C1=NN(c2ccccc2)C(=O)CN1 | -51.2
91 | CN(C)c1cc(C(=O)NCCc2n[nH]c(=O)[nH]2)ccn1 | -61.85
92 | COc1ccc(-c2nc(CN3CCc4cnc(C)nc4C3)no2)cc1 | -21.98
93 | Cc1cnc(NC(=O)CSC2CCc3ccccc3NC2=O)s1 (stereo not drawn) | -9.765
94 | CC(C)C(=O)N1CCCC2(CCCN2CC2CCCC2)C1.O=C(O)C(F)(F)F (stereo not drawn) | 59.96
95 | COCC1c2nnn(C)c2CCN1C(=O)Cc1ccccn1 (stereo not drawn) | -28.75
96 | O=C(CCC1CCCO1)NCCCC(=O)Nc1ccc(Cl)cc1 (stereo not drawn) | -199.2
97 | CCCc1nnsc1C(=O)NCC(O)c1ccc(SC)cc1 (stereo not drawn) | -63.08
98 | Cc1ccc(CNC(=O)C2=NOC3(CCCNC3)C2)cc1 (stereo not drawn) | -11.58
99 | COc1ccc(CNCC2CCN(c3ccccc3OC)C2)cc1O (stereo not drawn) | 21.41
100 | Cc1cc(CN2CCN(c3ccc4nncn4n3)CC2)no1 | -4.981
101 | O=C(NC1CC1)C1CCN(c2cccc(C(F)(F)F)n2)CC1 | 78.5
102 | CN(C)[C@@H]1CCN(c2ncc(F)cn2)[C@H]1Cc1cccnc1.O=C(O)C(F)(F)F.O=C(O)C(F)(F)F | -22.18
103 | COc1cc(CCC(=O)NCC2CC2)ccc1OCC(F)(F)F | -33.72
104 | Cc1c(C)n(Cc2ccncc2)c2nc3c(c(N)c12)CCCCCC3 | 27.24
105 | CSCCC(=O)N1CCCC1c1nnc2n1CCCCC2 (stereo not drawn) | -119.3
106 | COc1cccnc1-c1ccc(F)c2c1OC(CN)C2 (stereo not drawn) | 57.41
107 | Cc1csc(CNC(=O)NCC(O)c2ccc(F)c(F)c2)n1 (stereo not drawn) | 2.8
108 | OCC1(O)CCN(Cc2ccc(C3CCCCO3)o2)CC1 (stereo not drawn) | -16.13
